Lassa entry inh: Lassa virus entry inhibition. Potency, µM (highest dose often 37.9 µM), hits mostly inhibitors. 300,000 tested, 1.2% active. Lassa virus pseudotype entry inhibition, cell reporter; calls by dose curve; tested in HEK293 cells; further: nearly all actives have a fitted effect of over 50% in size
Marburg entry inh: Marburg virus entry inhibition. AID 540276. Marburg virus pseudotyped entry inhibition, cell reporter. 300,000 tested, 1.8% active. Potency, µM (top dose mostly 37.8 µM), actives largely listed as inhibitors; calls by dose curve; tested in HEK293 cells
Vaccinia Venus: inhibitors of vaccinia virus (Venus reporter) | Vaccinia virus Venus reporter expression, fluorescence | AID 720580 | 330,000 tested, 0.46% active | Potency, µM (titrated, usually from 36.5 µM), most hits filed as inhibitors; calls by dose curve; tested in A549 cells; further: nearly all actives have a fitted effect of over 30% in size
VACV mCherry inh: vaccinia inhibition (mCherry reporter); Vaccinia virus mCherry reporter infection, fluorescence; Potency, µM (series often up to 36.5 µM), actives largely listed as inhibitors; 310,000 tested, 0.63% active; calls by dose curve; tested in A549 cells; further: nearly all actives have a fitted effect of over 35% in size
Shiga toxin inh: blocks Shiga toxin action in Vero cells; Vero cells, Shiga toxin protein synthesis inhibition reporter; inhibition, % at 38.7 µM; 290,000 tested, 9.2% active; AID 2315; in the data active means inhibition mostly above about 28%, no sharp cut-off; inactive means mostly below about 43%
CHX counter: affects cycloheximide protein synthesis inhibition readout, counter-screen; 300,000 tested, 12% active; cell reporter, cycloheximide protein synthesis inhibition counterscreen; max response, %; in the data active means max response mostly above about 13%, no sharp cut-off; inactive means mostly below about 14%; further: read at 38.3 µM for the half of the compounds with a filed dose
Numbers stand for hits; i = inactive; ? = inconclusive; nt = not tested or not shown; + = active, no number; [ ] = remark or other dose. This is one part of a sample in which hits are shown more often than they occur.

SMILES	Lassa entry inh	Marburg entry inh	Vaccinia Venus	VACV mCherry inh	Shiga toxin inh	CHX counter
c1ccc2c(CNc3ccc(CNc4ncn[nH]4)cc3)cccc2c1	i	i	i	nt	+	23
COc1ccc(OCc2cc(C(=O)N3CCN(CC4CC4)CC3)no2)c(Cl)c1	nt	nt	nt	nt	55	52
O=C(COc1ccccc1Cl)NCc1ccco1	i	?	i	i	i	23
Cc1sc2ncnc(N/N=C/c3ccc(O)cc3)c2c1C	?	?	i	?	i	i
O=C(OCc1nc2ccccc2s1)c1cnccn1	i	i	i	i	93	32
S=C(c1cn(CCOc2ccccc2)c2ccccc12)N1CCCC1	i	?	?	?	i	i
COc1cc2c(cc1OC)C(c1cc(OC)c(OC)c(OC)c1)C1(O)C(=O)OCC1(O)C2 (centres undefined)	i	i	i	i	nt	nt
C/C(=N\NC(=O)c1ccc(N/N=C(\C)c2ccc(O)cc2)cc1)c1ccc(O)cc1	nt	nt	nt	nt	68.2	40.3
O=c1c2ccccc2nnn1CSc1nnc(-c2ccco2)o1	?	i	i	?	i	20
O=C1[C@H]2[C@H]3[C@H](O)[C@H](O)C/C(=N\OC[C@@H](O)COCc4ccco4)[C@@H]3CC[C@H]2C(=O)N1C[C@@H]1CCCO1	nt	i	nt	nt	nt	nt
O=C(Oc1ccccc1)c1cccc(COC(=O)c2cnccn2)c1	i	i	nt	nt	+	36
Cc1cc(N2CCOCC2)n2ncc(-c3ccccc3Cl)c2n1	i	?	i	i	87.8	40.7
COc1ccc(/C(CC2OC(=O)c3ccccc32)=N\NC(N)=O)cc1 (centres undefined)	i	i	i	i	i	i
C=CCc1ccc(OCCCN2CCCC(C)C2)c(OC)c1 (centres undefined)	i	?	nt	nt	i	22
Cc1ccccc1Cc1nc2cccnc2n1C1CCN(C(=O)CC2NC(=O)c3ccccc32)CC1 (centres undefined)	nt	nt	i	i	nt	nt
COc1ccc(Nc2cnn(-c3nc4ccccc4s3)c(=O)c2Cl)cc1	i	?	i	i	76.4	48.1
Cc1ccc(NC(=O)C(=O)NCC(c2cccnc2)N2CCc3ccccc3C2)cc1 (centres undefined)	i	nt	i	i	nt	nt
CC1CCc2c(sc3ncn(CC(=O)N4CCCCC4)c(=O)c23)C1 (centres undefined)	nt	nt	i	i	i	i
Cn1c(-c2ccc3ccccc3n2)[n+](C)c2ccccc21	i	i	i[7.34 µM]	i[7.34 µM]	72	53
CCOc1ccc(NC(=O)CSc2nncc(=O)n2N)cc1	i	i	i	i	i	i
Cc1ccc(C)c(N2CCN(c3cnn(-c4nc5ccccc5s4)c(=O)c3Cl)CC2)c1	i	?	i	i	137.8	64.5
COc1cc(NC(=O)Nc2cccc3cccnc23)cc(OC)c1OC	nt	nt	nt	nt	i	15.8
O=C1c2ccccc2-c2ccc(C(=O)N3CCOCC3)cc21	i	i	nt	nt	i	22
COc1ccc(C2C(Oc3ccccc3)C(=O)N2c2cc(C)ccc2C)cc1OC (centres undefined)	?	?	i	i	i	i
CCOC(=O)[C@@]1([C@@H](NC(=O)OC)c2ccccc2)CCCC1=O	nt	i	nt	nt	nt	nt
SMILES	Lassa entry inh	Marburg entry inh	Vaccinia Venus	VACV mCherry inh	Shiga toxin inh	CHX counter
COC(=O)C1(Cc2cc(-c3ccccc3)no2)CCN(C(=O)OC(C)(C)C)CC1	nt	nt	i	i	40	27
O=C(Nc1ccc(Cl)c(Cl)c1)C1=Cc2ccccc2OC1	?	?	?	nt	66	43
Cc1cc(C(=O)N/N=C/C=C/c2ccccc2[N+](=O)[O-])c(C)o1	?	?	i	i	i	i
Cc1ccc2oc(C(=O)NCC(c3ccc(Cl)cc3)N3CCOCC3)c(C)c2c1 (centres undefined)	i	?	i	i	nt	nt
O=[N+]([O-])c1cc(Cl)ccc1Sc1cccc2cccnc12	i	i	i	i	i	i
Cc1cnc(C(=O)NC(C)CCc2ccccc2)cn1 (centres undefined)	nt	nt	nt	nt	i	i
Cc1ccc(NC(=O)c2ccccc2Cl)c(Cl)c1	i	i	i	i	68.5	41.7
COc1ccc(CNCc2cn(-c3cccc(F)c3)nc2-c2ccc(C)o2)cc1	nt	nt	nt	nt	i	11.3
C=CCN=Cc1c(C)[nH]n(-c2ccccc2)c1=O	i	i	?	i	93.5	22.1
COc1ccc(C(=O)Nc2ccc(-c3ccc(C)o3)cc2)cc1S(=O)(=O)N1CCOCC1	7.9µM	13µM	?	?	i	19
O=C(CNC(=O)c1ccccc1Br)N/N=C/c1ccco1	i	?	i	i	i	i
CCN(CC)S(=O)(=O)c1cccc(NC(=O)CC2CCCC2)c1	?	i	i	i	i	i
O=C(Nc1ccc(N2CCN(C(=O)c3ccccc3F)CC2)cc1)c1cncc(Br)c1	?	?	i	i	i	i
Cc1cccc(CNC(=O)CN2C(=O)CCn3nc(-c4cn(C)c5ccccc45)cc32)c1	i	nt	i	i	nt	nt
Cc1ccc(Nc2nc(COC(=O)C3CC3)cs2)cc1	i	i	i	i	74.6	51.6
CCn1cc(/C=N\NC(=O)c2csc3ccccc23)c(C)n1	?	i	i	i	i	44
Clc1ccc(-c2nc3ccccc3[nH]2)cn1	i	i	i	i	i	23
CC1(C(=O)OCC(=O)Nc2ccccc2)CC1(Cl)Cl (centres undefined)	i	?	i	i	66.7	33.7
O=C(Nc1c(Cl)cc(Cl)cc1-c1nc2ccccc2s1)c1ccc(Br)o1	i	?	nt	nt	i	i
CC(C)Oc1ccc(NC(=O)c2ccncc2)cc1	i	i	i	i	63	19
O=C(NCC1CCCCC1)c1[nH]c(C(F)(F)F)nc1-c1ccccc1	nt	nt	i	i	nt	nt
O=C(N/N=C/c1cccs1)c1cc(-c2ccc3ccccc3c2)n[nH]1	i	?	?	nt	54.1	39.2
CN(C)C(=O)CCC(=O)NCC1Cc2cccc(-c3ccccc3C(F)(F)F)c2O1 (centres undefined)	nt	nt	i	i	nt	nt
CN1CCc2c(sc(NC(=O)CS(=O)(=O)c3ccc(F)cc3)c2C(N)=O)C1	i	?	i	i	nt	nt
COc1ccc(OC)c(/C=C/c2c3ccccc3cc[n+]2C)c1	nt	nt	i	i	nt	nt
SMILES	Lassa entry inh	Marburg entry inh	Vaccinia Venus	VACV mCherry inh	Shiga toxin inh	CHX counter
CC(C)C/C=C1\CCc2c([nH]c3ccccc23)C1=O	i	i	i	i	88.4	45.9
Cc1ccccc1C(=O)Nc1ccc2nc(N3CCCCC3)cc(C)c2c1	i	?	i	i	nt	nt
Cc1ccc(NC(=O)c2cc(-n3cnnc3)ccc2Cl)cc1	i	i	nt	nt	i	i
COc1ccc(N2CCN(C(=O)CN(c3cccc(OC)c3)S(=O)(=O)c3ccccc3)CC2)cc1	?	i	i	i	i	i
CN1C(=O)NC(c2ccc(O)cc2)C(C(=O)c2cccs2)C1(O)C(F)(F)F (centres undefined)	i	i	i	i	111.1	i
COc1cc(/C=C/[N+](=O)[O-])ccc1OC(=O)/C=C/c1ccc(F)cc1	i	i	i	i	nt	i
Cc1cccc(-c2cnn(-c3ccccc3)c2N)c1	nt	nt	nt	nt	100.9	43.7
COc1ccc(Cl)cc1NC(=O)c1cc2nc(-c3ccc(C)cc3)cc(C(F)(F)F)n2n1	i	?	i	i	nt	nt
COC(=O)c1ccc(CN2C(=O)NC3(CCC(C)CC3)C2=O)o1 (centres undefined)	i	i	i	nt	i	i
CC(=O)N1CCCc2ccc(NC(=O)c3ccc(C(F)(F)F)cc3)cc21	i	nt	i	i	nt	nt
COC(=O)c1sc(-c2ccccc2)cc1NC(=O)Nc1ccc(F)cc1	i	i	i	i	nt	nt

Bioassay records as filed in PubChem BioAssay.
